The source made the active and inactive calls. How the source made its calls: active means hit-call score of the fitted dose curve at least 0.9, where 1 is the maximum; inactive means score below 0.9.
Tests used:
Conditions in all cases: mRNA level, 48 h; actives raise or lower the signal
[1] = read-out: Nuclear factor NF-kappa-B p105 subunit (Homo sapiens) (UniProt P19838); assay: LTEA_HepaRG_NFKB1: Life Technologies and Expression Analysis (LTEA) Assay for Nuclear Factor Kappa B Subunit 1 (NFKB1) using HepaRG (AID 2283521)
How it was run: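 Differentiated human HepaRG cells in serum-free induction medium with 0.5% DMSO were exposed for 48 h to eight half-log concentrations, top 100 uM, in duplicate. NFKB1 mRNA measured by Fluidigm TaqMan qRT-PCR, normalised to ACTB, GAPDH and POLR2A; bidirectional fit versus DMSO.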

[2] = read-out: Protein phosphatase 2A (PPP2R4), PTPA (gene 5524); assay: LTEA_HepaRG_PPP2R4: Life Technologies and Expression Analysis (LTEA) Assay for Protein phosphatase 2A (PPP2R4) using HepaRG (AID 2283522)
How it was run: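 Using HepaRG cultures maintained in 0.5% DMSO, chemicals are tested 48 h at up to 100 uM in duplicate. Induction or suppression of PPP2R4 mRNA, measured by qRT-PCR, is fitted bidirectionally against the vehicle baseline.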

[3] = read-out: Phosphatase and tensin (PTEN), PTEN (gene 5728); assay: LTEA_HepaRG_PTEN: Life Technologies and Expression Analysis (LTEA) Assay for Phosphatase and tensin (PTEN) using HepaRG (AID 2283523)
How it was run: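 Read-out: TaqMan qRT-PCR of PTEN transcript, normalized to three housekeeping genes, fitted in both directions against 0.5% DMSO. Differentiated human HepaRG cultures received chemicals for 48 h, eight-point half-log series topping at 100 uM.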

[4] = read-out: solute carrier (SLC22A1), SLC22A1 (gene 6580); assay: LTEA_HepaRG_SLC22A1: Life Technologies and Expression Analysis (LTEA) Assay for solute carrier (SLC22A1) using HepaRG (AID 2283524)
How it was run: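 Transcript level of SLC22A1 quantified by qRT-PCR (normalized to three housekeeping genes) after 48 h chemical exposure of HepaRG cells, eight concentrations up to 100 µM, half-log steps, 0.5% DMSO vehicle. Gain or loss relative to DMSO fitted bidirectionally.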

[5] = read-out: Pyruvate Dehydrogenase Kinase 4 (PDK4), PDK4 (gene 5166); assay: LTEA_HepaRG_PDK4: Life Technologies and Expression Analysis (LTEA) Assay for Pyruvate Dehydrogenase Kinase 4 (PDK4) using HepaRG (AID 2283525)
How it was run: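 Readout is qRT-PCR of PDK4 transcript, normalized to three housekeeping genes, with bidirectional fitting against 0.5% DMSO vehicle. Differentiated HepaRG cells were treated 48 h in serum-free induction medium, duplicate wells, eight-point half-log series topping at 100 uM.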

[6] = read-out: NAD(P)H dehydrogenase [quinone] 1 (NQO1), NQO1 (gene 1728); assay: LTEA_HepaRG_NQO1: Life Technologies and Expression Analysis (LTEA) Assay for NAD(P)H dehydrogenase [quinone] 1 (NQO1) using HepaRG (AID 2283526)
How it was run: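 In this assay, gene expression is read by qRT-PCR after 48 h exposure of HepaRG cells to eight concentrations (max 100 uM, half-log) in 0.5% DMSO. Each chemical runs in duplicate, and activity is scored relative to vehicle.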

[7] = read-out: Nuclear factor erythroid 2-related factor 2 (Homo sapiens) (UniProt Q16236); assay: LTEA_HepaRG_NFE2L2: Life Technologies and Expression Analysis (LTEA) Assay for Nuclear factor erythroid 2-related factor 2 (NFE2L2) Transcription Factor using HepaRG (AID 2283527);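 further: TaqMan qRT-PCR transcript level normalised to ACTB GAPDH and POLR2A housekeeping genes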
How it was run: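 NFE2L2 transcript level was read by qRT-PCR (housekeeping ACTB/GAPDH/POLR2A normalisation) after 48 h chemical treatment of HepaRG in serum-free induction medium. Duplicate 8-point half-log curves, top 100 uM, 0.5% DMSO vehicle; up- or down-regulation fitted against vehicle.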

[8] = read-out: succinate dehydrogenase complex iron sulfur subunit B (SDHB), SDHB (gene 6390); assay: LTEA_HepaRG_SDHB: Life Technologies and Expression Analysis (LTEA) Assay for succinate dehydrogenase complex iron sulfur subunit B (SDHB) using HepaRG (AID 2283528)
How it was run: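 HepaRG cells (~100,000/well, plated 48 h) exposed in duplicate for 48 h in serum-free induction medium to 8-point half-log series from 100 uM in 0.5% DMSO; mRNA by qRT-PCR normalised to ACTB, GAPDH, POLR2A; bidirectional fit versus DMSO.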

[9] = read-out: Signal transducer and activator of transcription 3 (Homo sapiens) (UniProt P40763); assay: LTEA_HepaRG_STAT3: Life Technologies and Expression Analysis (LTEA) Assay for Signal transducer and activator of transcription (STAT3) using HepaRG (AID 2283529)
How it was run: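 STAT3 transcript quantified by qRT-PCR against three housekeeping genes (ACTB, GAPDH, POLR2A), fitted both directions relative to DMSO. HepaRG cultures exposed 48 h to eight half-log concentrations, top 100 uM, 0.5% DMSO, serum-free induction medium.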

[10] = read-out: solute carrier (SLCO1B1), SLCO1B1 (gene 10599); assay: LTEA_HepaRG_SLCO1B1: Life Technologies and Expression Analysis (LTEA) Assay for solute carrier (SLCO1B1) using HepaRG (AID 2283530)
How it was run: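 SLCO1B1 transcript levels were quantified by TaqMan qRT-PCR using three housekeeping genes for normalization. This followed 48 h chemical exposure (100 uM top, half-log, 8 points, 0.5% DMSO) of HepaRG liver cells, with gain or loss fitted relative to DMSO.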

[11] = read-out: sulfotransferase 2A1 (SULT2A1), SULT2A1 (gene 6822); assay: LTEA_HepaRG_SULT2A1: Life Technologies and Expression Analysis (LTEA) Assay for sulfotransferase 2A1 (SULT2A1) using HepaRG (AID 2283531)
How it was run: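 Expression change of SULT2A1, by qRT-PCR with three housekeeping-gene normalization, was scored bidirectionally versus DMSO. Cells: differentiated HepaRG, dosed in duplicate for 48 h across 8 points, highest 100 µM, half-log dilution, 0.5% DMSO.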

[12] = read-out: Transforming Growth Factor (TGFA), TGFA (gene 7039); assay: LTEA_HepaRG_TGFA: Life Technologies and Expression Analysis (LTEA) Assay for Transforming Growth Factor (TGFA) using HepaRG (AID 2283532)
How it was run: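 TGFA transcript quantified by qRT-PCR (Fluidigm arrays) against three housekeeping genes, after 48 hours chemical treatment of HepaRG cells. Top concentration 100 uM with half-log dilutions, 8 points, duplicates, 0.5% DMSO.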

[13] = read-out: Transforming Growth Factor (TGFB1), TGFB1 (gene 7040); assay: LTEA_HepaRG_TGFB1: Life Technologies and Expression Analysis (LTEA) Assay for Transforming Growth Factor (TGFB1) Transporter using HepaRG (AID 2283533)
How it was run: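 TGFB1 transcript measured by qRT-PCR with normalisation to three housekeeping genes (ACTB, GAPDH, POLR2A); human HepaRG line treated in duplicate for 48 hr with an 8-point series topping at 100 uM, 0.5% DMSO vehicle, bidirectionally fitted.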

TIMP1, TIMP1 (gene 7076) = assay: LTEA_HepaRG_TIMP1: Life Technologies and Expression Analysis (LTEA) Assay for TIMP1 using HepaRG (AID 2283534)
How it was run: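 Bidirectional change in TIMP1 transcript versus 0.5% DMSO, measured by TaqMan qRT-PCR with three housekeeping genes for normalization. HepaRG human liver cells dosed 48 h in duplicate, top concentration 100 uM with half-log dilutions.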

[14] = read-out: Tumor necrosis factor receptor 1 (TNFRSF1A), TNFRSF1A (gene 7132); assay: LTEA_HepaRG_TNFRSF1A: Life Technologies and Expression Analysis (LTEA) Assay for Tumor necrosis factor receptor 1 (TNFRSF1A) using HepaRG (AID 2283535)
How it was run: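 mRNA measured by qRT-PCR (TaqMan, Fluidigm arrays) against ACTB/GAPDH/POLR2A housekeepers after 48 h chemical exposure of HepaRG cells. Top concentration 100 uM, half-log 8-point series, duplicates; vehicle 0.5% DMSO, both fit directions.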

[15] = read-out: Cellular tumor antigen p53 (Homo sapiens) (UniProt P04637); assay: LTEA_HepaRG_TP53: Life Technologies and Expression Analysis (LTEA) Assay for Tumor Protein P53 (TP53) using HepaRG (AID 2283537)
How it was run: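 Differentiated HepaRG cells in serum-free induction medium exposed 48 h in duplicate to 8 half-log concentrations, top 100 uM, 0.5% DMSO. TP53 mRNA by TaqMan qRT-PCR (Fluidigm), normalized to ACTB, GAPDH, POLR2A; fitted bidirectionally versus DMSO.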

[16] = read-out: UDP glucuronosyltransferase (UGT1A1), UGT1A1 (gene 54658); assay: LTEA_HepaRG_UGT1A1: Life Technologies and Expression Analysis (LTEA) Assay for UDP glucuronosyltransferase (UGT1A1) using HepaRG (AID 2283538)
How it was run: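 mRNA induction or loss of UGT1A1, by TaqMan qRT-PCR, in duplicate HepaRG wells after 48 h exposure to half-log dilutions topping at 100 uM; DMSO (0.5%) served as baseline.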

[17] = read-out: UDP glucuronosyltransferase (UGT1A6), UGT1A6 (gene 54578); assay: LTEA_HepaRG_UGT1A6: Life Technologies and Expression Analysis (LTEA) Assay for UDP glucuronosyltransferase (UGT1A6) using HepaRG (AID 2283539)
How it was run: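 Expression was quantified by TaqMan qRT-PCR on Fluidigm arrays with ACTB/GAPDH/POLR2A normalization and bidirectional fitting against 0.5% DMSO. HepaRG cells (~100,000/well) were treated in duplicate for 48 h at eight half-log concentrations up to 100 uM in serum-free induction medium.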

[18] = read-out: X-box binding protein 1 (XBP1), XBP1 (gene 7494); assay: LTEA_HepaRG_XBP1: Life Technologies and Expression Analysis (LTEA) Assay for X-box binding protein 1 (XBP1) using HepaRG (AID 2283540)
How it was run: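 XBP1 transcript by qRT-PCR (housekeeping-normalized: ACTB, GAPDH, POLR2A) after 48 h chemical treatment of HepaRG cells, 8-point half-log series topping at 100 uM, vehicle 0.5% DMSO. Gain and loss of signal fitted relative to DMSO.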

[19] = read-out: Thyroid Hormone Responsive (THRSP), THRSP (gene 7069); assay: LTEA_HepaRG_THRSP: Life Technologies and Expression Analysis (LTEA) Assay for Thyroid Hormone Responsive (THRSP) using HepaRG (AID 2283536)
How it was run: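 THRSP transcript quantified by Fluidigm qRT-PCR against three housekeeping genes after 48 h chemical exposure of HepaRG cells in serum-free induction medium; eight-point half-log series, top 100 uM, 0.5% DMSO vehicle, duplicate wells.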

Measured: outcome

Sequence of Nuclear factor erythroid 2-related factor 2 (Homo sapiens) (Q16236 whole entry, looked up): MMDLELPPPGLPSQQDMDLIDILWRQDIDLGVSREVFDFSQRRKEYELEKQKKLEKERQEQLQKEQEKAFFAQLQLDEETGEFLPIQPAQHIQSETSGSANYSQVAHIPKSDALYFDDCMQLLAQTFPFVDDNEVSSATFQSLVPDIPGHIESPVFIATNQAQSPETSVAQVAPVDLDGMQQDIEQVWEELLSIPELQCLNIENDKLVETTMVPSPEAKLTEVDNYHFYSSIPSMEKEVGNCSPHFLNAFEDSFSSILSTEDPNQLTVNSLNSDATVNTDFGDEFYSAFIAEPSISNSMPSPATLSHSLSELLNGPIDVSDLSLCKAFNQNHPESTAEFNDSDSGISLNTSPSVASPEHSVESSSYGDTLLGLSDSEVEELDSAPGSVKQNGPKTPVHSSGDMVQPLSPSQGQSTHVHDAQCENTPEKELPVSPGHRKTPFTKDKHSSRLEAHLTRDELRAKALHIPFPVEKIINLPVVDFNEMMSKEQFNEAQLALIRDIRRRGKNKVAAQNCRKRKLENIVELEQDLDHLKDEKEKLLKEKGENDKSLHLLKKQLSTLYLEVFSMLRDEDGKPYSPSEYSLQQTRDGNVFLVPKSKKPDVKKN
Sequence of Signal transducer and activator of transcription 3 (Homo sapiens) (P40763 whole entry, looked up): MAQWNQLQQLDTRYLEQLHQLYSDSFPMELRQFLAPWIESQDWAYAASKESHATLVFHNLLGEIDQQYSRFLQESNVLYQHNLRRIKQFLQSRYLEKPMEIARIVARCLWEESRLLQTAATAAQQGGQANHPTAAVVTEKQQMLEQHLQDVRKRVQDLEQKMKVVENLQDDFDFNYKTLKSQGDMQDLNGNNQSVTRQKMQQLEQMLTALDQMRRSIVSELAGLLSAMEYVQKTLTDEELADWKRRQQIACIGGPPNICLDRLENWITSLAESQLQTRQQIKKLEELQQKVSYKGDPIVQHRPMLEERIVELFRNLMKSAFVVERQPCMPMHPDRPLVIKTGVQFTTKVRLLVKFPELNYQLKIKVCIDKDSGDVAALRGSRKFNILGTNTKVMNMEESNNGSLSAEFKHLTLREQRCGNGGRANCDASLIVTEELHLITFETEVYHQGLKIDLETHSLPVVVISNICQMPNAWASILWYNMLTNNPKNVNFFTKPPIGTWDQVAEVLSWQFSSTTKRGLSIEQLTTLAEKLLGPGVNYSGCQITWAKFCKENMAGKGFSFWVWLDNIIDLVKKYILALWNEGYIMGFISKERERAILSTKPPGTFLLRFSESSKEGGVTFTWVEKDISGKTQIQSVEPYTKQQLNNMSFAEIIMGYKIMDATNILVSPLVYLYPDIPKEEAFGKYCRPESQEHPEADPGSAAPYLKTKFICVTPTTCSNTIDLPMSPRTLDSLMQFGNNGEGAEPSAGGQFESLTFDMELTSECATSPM
Sequence of Nuclear factor NF-kappa-B p105 subunit (Homo sapiens) (P19838 whole entry, looked up): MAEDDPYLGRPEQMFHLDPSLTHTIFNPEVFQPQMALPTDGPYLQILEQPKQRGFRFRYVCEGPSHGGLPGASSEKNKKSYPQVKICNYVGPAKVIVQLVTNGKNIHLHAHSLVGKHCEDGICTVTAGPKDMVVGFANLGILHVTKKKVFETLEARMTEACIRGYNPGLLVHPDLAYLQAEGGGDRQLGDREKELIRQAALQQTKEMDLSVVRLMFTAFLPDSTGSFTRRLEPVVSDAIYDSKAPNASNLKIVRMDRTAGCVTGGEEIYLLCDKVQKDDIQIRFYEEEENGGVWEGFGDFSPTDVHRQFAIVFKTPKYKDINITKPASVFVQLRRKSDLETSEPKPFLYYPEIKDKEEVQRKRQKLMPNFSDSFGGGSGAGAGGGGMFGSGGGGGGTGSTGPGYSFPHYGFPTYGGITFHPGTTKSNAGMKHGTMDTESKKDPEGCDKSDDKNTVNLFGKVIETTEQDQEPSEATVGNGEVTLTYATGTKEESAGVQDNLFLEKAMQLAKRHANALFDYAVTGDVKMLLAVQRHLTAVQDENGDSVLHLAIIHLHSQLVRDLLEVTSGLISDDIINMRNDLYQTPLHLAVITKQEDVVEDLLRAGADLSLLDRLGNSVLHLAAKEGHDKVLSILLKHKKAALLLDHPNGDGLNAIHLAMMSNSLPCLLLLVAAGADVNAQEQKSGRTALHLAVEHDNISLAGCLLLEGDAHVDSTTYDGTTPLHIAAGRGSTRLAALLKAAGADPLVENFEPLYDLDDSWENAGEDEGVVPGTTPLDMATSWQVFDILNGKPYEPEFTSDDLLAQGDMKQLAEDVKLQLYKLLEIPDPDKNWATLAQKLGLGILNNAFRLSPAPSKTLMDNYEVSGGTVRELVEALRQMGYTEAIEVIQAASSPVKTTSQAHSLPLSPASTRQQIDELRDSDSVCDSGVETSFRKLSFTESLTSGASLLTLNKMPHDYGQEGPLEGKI
Sequence of Cellular tumor antigen p53 (Homo sapiens) (P04637 whole entry, looked up): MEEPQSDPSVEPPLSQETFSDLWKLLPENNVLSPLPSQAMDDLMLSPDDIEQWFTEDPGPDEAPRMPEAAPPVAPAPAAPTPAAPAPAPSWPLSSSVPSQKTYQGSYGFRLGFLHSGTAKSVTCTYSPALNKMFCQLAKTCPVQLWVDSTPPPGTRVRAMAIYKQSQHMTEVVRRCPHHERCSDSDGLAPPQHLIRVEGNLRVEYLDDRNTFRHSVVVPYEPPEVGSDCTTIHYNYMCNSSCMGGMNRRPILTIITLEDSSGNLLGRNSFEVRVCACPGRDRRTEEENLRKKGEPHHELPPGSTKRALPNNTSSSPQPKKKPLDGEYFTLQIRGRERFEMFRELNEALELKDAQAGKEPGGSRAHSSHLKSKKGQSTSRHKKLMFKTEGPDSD

CCc1ccc(O)c(C(C)(C)C)c1
not listed: [19]
inactive: all other assays above

CCCC(CCC)C(=O)O
not listed: [15] | [19]
inactive: all other assays above

O=C(O)c1ccc2c(c1)nc(C(=O)NC1CCN(C3CC3)CC1)n2Cc1cc(-c2ccc(Cl)s2)on1
not listed: [12]
inactive: all other assays above
